In PubChem BioAssay (NCI):
About 79,000 compounds went through this panel and 15% of them were active in at least one assay; those are over-represented in the sample as a whole. Unmarked numbers belong to inactive results. Active and inactive are the calls of the source. Rule as the data show it: active = growth inhibition above about 70%; inactive = the rest.

Key:
[1] = NCI Yeast Anticancer Drug Screen. Data for the wt1 strain (AID 149);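 also: 0% = growth of vehicle-treated wt1 cultures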; conditions: S. cerevisiae wt1 strain (SPY 50644) growth inhibition, stronger effect = higher value
Outline: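 Each compound is tested on wt1 yeast and the loss of growth versus vehicle gives the inhibition value.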

[2] = NCI Yeast Anticancer Drug Screen. Data for the mgt1 strain (AID 153); conditions: S. cerevisiae mgt1 mutant growth inhibition, stronger effect = higher value
Outline: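 Genetically defined yeast (mgt1) treated with compound; inhibition of growth expressed against vehicle-treated controls.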

[3] = NCI Yeast Anticancer Drug Screen. Data for the rad50 strain (AID 155);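 also: 0% = growth of vehicle-only cultures of the same strain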; conditions: S. cerevisiae rad50 strain growth inhibition, stronger effect = higher value
Outline: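 Vehicle-treated cultures provide the reference for the growth inhibition reported for compound-exposed, repair-deficient yeast.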

[4] = NCI Yeast Anticancer Drug Screen. Data for the mec2-1 strain (AID 157); conditions: S. cerevisiae mec2-1 strain, stronger effect = higher value
Outline: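 Readout is yeast growth inhibition, normalised to vehicle-treated controls, in the mec2-1 strain exposed to compound.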

[5] = NCI Yeast Anticancer Drug Screen. Data for the rad14 strain (AID 159);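 also: 0% = growth of vehicle-treated control cultures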; conditions: S. cerevisiae rad14 strain growth inhibition, stronger effect = higher value
Outline: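 Inhibition of growth is reported for a repair-deficient yeast mutant following compound treatment, calculated relative to cultures that received vehicle.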

[6] = NCI Yeast Anticancer Drug Screen. Data for the sgs1 mgt1 strain (AID 161);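 also: 0% = growth of cultures given vehicle only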; conditions: S. cerevisiae sgs1 mgt1 strain, stronger effect = higher value
Outline: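 Growth of a repair-deficient yeast mutant was monitored after compound treatment and expressed as inhibition relative to vehicle-treated cultures.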

[7] = NCI Yeast Anticancer Drug Screen. Data for the CLN2oe strain (AID 163);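 also: 0% = growth of vehicle-only control cultures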; conditions: S. cerevisiae CLN2oe strain, stronger effect = higher value
Outline: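 Values reflect how much compound exposure reduced yeast growth, referenced to vehicle-exposed cells. Assay organism is a strain with a defined genetic change affecting cell-cycle control.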

[8] = NCI Yeast Anticancer Drug Screen. Data for the cln2 rad14 strain (AID 165);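 also: 0% = growth equal to vehicle treated cultures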; conditions: S. cerevisiae cln2 rad14 strain, stronger effect = higher value
Outline: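 Relative to vehicle controls, growth inhibition of compound-treated cln2 rad14 yeast was recorded.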

[9] = NCI Yeast Anticancer Drug Screen. Data for the bub3 strain (AID 167); conditions: S. cerevisiae bub3 mutant strain, stronger effect = higher value
Outline: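 Mutant yeast screening strain plus compound; vehicle-treated cultures serve as the 0% inhibition reference.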

[10] = NCI Yeast Anticancer Drug Screen. Data for the wt2 strain (AID 169); conditions: S. cerevisiae wt2 strain growth inhibition, stronger effect = higher value
Outline: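 Values express reduction in yeast growth under compound treatment, referenced to vehicle-treated cells.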

[11] = NCI Yeast Anticancer Drug Screen. Data for the mlh1 strain (AID 171);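 also: 0% = growth of vehicle-treated control cultures of the same strain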; conditions: S. cerevisiae mlh1 strain growth inhibition, stronger effect = higher value
Outline: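 Steps: expose the defined-mutant yeast strain to compound; expose a parallel culture to vehicle; measure growth; express compound effect as inhibition relative to the vehicle culture.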

[12] = NCI Yeast Anticancer Drug Screen. Data for the sgs1 strain (AID 173);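 also: 0% = growth of vehicle-only control cultures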; conditions: S. cerevisiae sgs1 mutant, stronger effect = higher value
Outline: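 Treat defined-mutant yeast with compound; measure growth; calculate inhibition relative to vehicle-treated cells.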

[13] = NCI Yeast Anticancer Drug Screen. Data for the mlh1 rad18 strain (AID 175); conditions: S. cerevisiae mlh1 rad18 strain growth inhibition, stronger effect = higher value
Outline: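 Test agents were incubated with a yeast strain of defined genotype (DNA damage repair defect). Inhibition of growth was derived by comparison with vehicle-exposed cultures.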

[14] = NCI Yeast Anticancer Drug Screen. Data for the rad18 strain (AID 177); conditions: S. cerevisiae rad18 mutant growth inhibition, stronger effect = higher value
Outline: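 A genetically defined yeast mutant impaired in DNA damage repair was treated with test compounds, then its growth was measured against cultures receiving vehicle alone.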

[15] = at 5.0 µM (retest, dose inferred, filed as 0.5)
[16] = at 50.0 µM (retest, dose inferred, filed as 5.0)

O=C1c2ccccc2-c2ccc(NC(=O)C3CCCCC3C(=O)O)cc21 (stereo not drawn)
growth inhibition ([1]; at 1.2 µM): 0% | growth inhibition ([1]; at 3.7 µM): -2% | growth inhibition ([1]; at 11.0 µM): -1% | growth inhibition ([1]; at 33.0 µM): 7% | growth inhibition ([1]; at 100.0 µM): 40% | growth inhibition ([2]; at 1.2 µM): -2% | growth inhibition ([2]; at 3.7 µM): -2% | growth inhibition ([2]; at 11.0 µM): -3% | growth inhibition ([2]; at 33.0 µM): 13% | growth inhibition ([2]; at 100.0 µM): 72% (active) | growth inhibition ([3]; at 1.2 µM): 4% | growth inhibition ([3]; at 3.7 µM): 5% | growth inhibition [3, 15]: 3% | growth inhibition ([3]; at 11.0 µM): 10% | growth inhibition ([3]; at 33.0 µM): 24% | growth inhibition [3, 16]: 22% | growth inhibition ([3]; at 50.0 µM): 43.1% | growth inhibition ([3]; at 100.0 µM): 64% | growth inhibition ([4]; at 1.2 µM): 4% | growth inhibition ([4]; at 3.7 µM): 6% | growth inhibition [4, 15]: 18% | growth inhibition ([4]; at 11.0 µM): 5% | growth inhibition ([4]; at 33.0 µM): 18% | growth inhibition [4, 16]: 15% | growth inhibition ([4]; at 50.0 µM): 42.6% | growth inhibition ([4]; at 100.0 µM): 67% | growth inhibition ([5]; at 1.2 µM): -2% | growth inhibition ([5]; at 3.7 µM): -12% | growth inhibition ([5]; at 11.0 µM): -2% | growth inhibition ([5]; at 33.0 µM): 1% | growth inhibition ([5]; at 100.0 µM): 86% (active) | growth inhibition [6, 15]: -2% | growth inhibition [6, 16]: 7% | growth inhibition ([6]; at 50.0 µM): 42.3% | growth inhibition ([7]; at 1.2 µM): -9% | growth inhibition ([7]; at 3.7 µM): -5% | growth inhibition ([7]; at 11.0 µM): -10% | growth inhibition ([7]; at 33.0 µM): -2% | growth inhibition ([7]; at 100.0 µM): 40% | growth inhibition [8, 15]: -20% | growth inhibition [8, 16]: -58% | growth inhibition ([8]; at 50.0 µM): 12.7% | growth inhibition ([9]; at 1.2 µM): 44% | growth inhibition ([9]; at 3.7 µM): 55% | growth inhibition [9, 15]: 6% | growth inhibition ([9]; at 11.0 µM): 72% (active) | growth inhibition ([9]; at 33.0 µM): 80% (active) | growth inhibition [9, 16]: 78% (active) | growth inhibition ([9]; at 50.0 µM): 90.5% (active) | growth inhibition ([9]; at 100.0 µM): 90% (active) | growth inhibition ([10]; at 1.2 µM): 0% | growth inhibition ([10]; at 3.7 µM): -1% | growth inhibition ([10]; at 11.0 µM): 1% | growth inhibition ([10]; at 33.0 µM): 24% | growth inhibition ([10]; at 100.0 µM): 80% (active) | growth inhibition ([11]; at 1.2 µM): 7% | growth inhibition ([11]; at 3.7 µM): 3% | growth inhibition ([11]; at 11.0 µM): 4% | growth inhibition ([11]; at 33.0 µM): 1% | growth inhibition ([11]; at 100.0 µM): 77% (active) | growth inhibition ([12]; at 1.2 µM): 3% | growth inhibition ([12]; at 3.7 µM): 7% | growth inhibition ([12]; at 11.0 µM): 15% | growth inhibition ([12]; at 33.0 µM): 41% | growth inhibition ([12]; at 100.0 µM): 85% (active) | growth inhibition [13, 15]: -7% | growth inhibition [13, 16]: 34% | growth inhibition ([13]; at 50.0 µM): 41.2% | growth inhibition ([14]; at 1.2 µM): 12% | growth inhibition ([14]; at 3.7 µM): 2% | growth inhibition ([14]; at 11.0 µM): 16% | growth inhibition ([14]; at 33.0 µM): 31% | growth inhibition ([14]; at 100.0 µM): 72% (active)
